Bioassay records deposited in PubChem by National Center for Advancing Translational Sciences (NCATS).
Sampled rows, rich in hits. Any-hit rate of the full collection: about 0.34%.
Vif-APOBEC3G blk: blocks the Vif interaction with human APOBEC3G | HeLa A3G-eYFP + Vif (tagged APOBEC3G with the HIV-1 protein that degrades it), YFP fluorescence, overnight | Potency, µM (top dose mostly 46.1 µM), for inactives: top-dose activity, negative = active, most hits filed as inhibitors | hit rate 0.076% among 410,000 | AID 602310; further: on the % scale 0 is the no-effect control and ±100 the full control effect; nearly all actives have a fitted effect of over 60% in size
Target sequence (Q9HC16 whole entry, looked up): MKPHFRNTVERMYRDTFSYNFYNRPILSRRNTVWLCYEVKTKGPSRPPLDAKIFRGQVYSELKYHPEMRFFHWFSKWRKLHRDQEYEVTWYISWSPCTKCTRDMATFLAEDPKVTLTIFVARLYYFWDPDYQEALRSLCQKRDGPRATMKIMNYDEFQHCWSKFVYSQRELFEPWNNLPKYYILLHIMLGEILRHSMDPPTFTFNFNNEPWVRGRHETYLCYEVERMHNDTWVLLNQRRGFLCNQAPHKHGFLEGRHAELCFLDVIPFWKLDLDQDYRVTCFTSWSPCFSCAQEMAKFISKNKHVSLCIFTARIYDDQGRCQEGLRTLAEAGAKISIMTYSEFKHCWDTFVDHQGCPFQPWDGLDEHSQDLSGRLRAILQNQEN
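Read-out is eYFP fluorescence (Ex 488/Em 500-530) from Vif-expressing HeLa A3G-eYFP cells; more signal means A3G escaped Vif-mediated degradation. Cells plated overnight, compound pinned in, incubated overnight at 37 deg C.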
Vif-APOBEC3F blk: blocks the Vif interaction with APOBEC3F; HeLa A3F-eYFP + Vif (tagged APOBEC3F with the HIV-1 protein that degrades it), YFP fluorescence increase; Potency, µM (top dose mostly 46.1 µM), for the others: at the top dose activity, negative = active; hit rate 0.2% among 390,000; AID 602313; further: % of control where 0% means no effect; nearly all actives have a fitted effect of over 65% in size
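Fluorescence increase (Ex 488/Em 500-530) after overnight compound treatment at 37 deg C flags inhibition of Vif-driven A3F-eYFP loss in stable HeLa A3F-eYFP/Vif cells seeded overnight beforehand.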
Epigenetic derep: regulators of epigenetic silencing causing reporter derepression in mouse cells. murine LDR cells, GFP reporter derepression, 30 h. Potency, µM (series often up to 53.9 µM), for the others: at the highest dose GFP activation, hits mostly activators. hit rate 0.2% among 280,000; further: % of control where 0% means no effect; nearly all actives have a fitted effect of over 60% in size
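Reporter derepression read as number of fluorescent GFP-positive objects, 20-120 um in size, counted by laser-scanning cytometer. Mouse LDR line with an epigenetically silenced CMV-GFP locus; compound incubation 30 h, 37 C.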
* = called active by the depositor; i = inactive; u = inconclusive; x = no result given. The call rests on the fitted dose curve; in most records, active means well fitted curve in the direction sought with a large enough effect; inconclusive means small, poorly fitted or top-dose-only effect, or another doubt; inactive means no such curve, though single readings can be large; an effect the other way counts as inactive or inconclusive. Potency means the concentration at half of the fitted maximal effect.

SMILES	Vif-APOBEC3G blk	Vif-APOBEC3F blk	Epigenetic derep
COc1ccc(NC(=O)/C(C#N)=C\c2ccc(Br)o2)cc1	-12%	-9%	1%
COc1ccc(NC(=O)c2sc3nc(-c4cccnc4)ccc3c2N)cc1OC	u	5.6µM*	7.1µM*
CCN1CCN(c2c(/C=C3\SC(=S)N(Cc4ccco4)C3=O)c(C)c(C#N)c(=O)n2C)CC1	u	u	7.1µM*
O=C(NC(=S)Nc1ccc(N2CCOCC2)cc1)c1ccccc1	0%	2%	1%
C[N+]1(CC(=O)c2c3ccccc3cc3ccccc23)CCOCC1	-5%	x	x
O=S(=O)(c1ccccc1Br)N1CCN(c2nc(-c3cccs3)nc3ccccc23)CC1	1%	x	x
Cc1ccc(C(=O)NCc2ccco2)cc1[N+](=O)[O-]	-1%	-12%	1%
O=C(NN1CCOCC1)c1cccc2ccccc12	0%	13%	-1%
COc1ccc(C(=O)C(C)[n+]2ccc(C)c3ccccc32)cc1[N+](=O)[O-] (centres undefined)	5.6µM*	u	x
CCOC(=O)N1CCN(Cc2ccccn2)CC1	-6%	x	-1%
O=C1NC(=Nc2cccnc2)S/C1=C\c1cccc(F)c1	-9%	-15%	0%
Nc1ccccc1C=C1Cc2ccccc2C1=O	u	6.3µM*	x
COc1ccc(-[n+]2c(C)cc(/C=C3\Sc4ccccc4N3C)cc2C)cc1	u	-209%	3.2µM*
Cc1ccc(N=Cc2c(O)c3ccccc3n(C)c2=O)cc1	1%	-10%	x
CCN(CC)c1ccc2nc3c(=O)n(C)c(=O)n(C)c3nc2c1	x	x	13µM*
COc1cc2c(cc1OC)C(c1ccc(Cl)cc1)N(c1ccc(C)c(F)c1)C(=O)C2 (centres undefined)	-20%	-1%	-2%
Cc1ccc(N=Cc2sc(O)c3ccccc23)cc1	u	u	16µM*
COc1cc(/C=C2\SC(=S)N(CC(=O)Nc3ccccn3)C2=O)cc(OC)c1OC	-28%	-20%	0%
CSc1ccc(/C=C2\C=C(C(O)c3ccc(SC)cc3)c3ccccc32)cc1 (centres undefined)	-1%	x	x
O=C(NCCc1cccs1)c1ccc(Cl)cc1	1%	-6%	0%
CCOC(=O)c1sc2cc([N+](=O)[O-])cc(SCC(C)C)c2c1N	u	u	3.2µM*
CCOC(=O)c1noc2ncnc(Nc3ccc(F)cc3F)c12	0%	7%	1%
CCN(CC)CCCC(C)Nc1cc(/C=C/c2ccccc2Cl)nc2cc(Cl)ccc12 (centres undefined)	5%	x	x
O=C(Nc1ccc(N2CCOCC2)cc1)c1cccc2ccccc12	10µM*	-2%	x
O=Cc1ccnc2ccccc12	1%	x	x
SMILES	Vif-APOBEC3G blk	Vif-APOBEC3F blk	Epigenetic derep
CN(C)c1ccc(C(=O)C=Cc2ccc([N+](=O)[O-])cc2)cc1	-6%	-2%	x
CC(C)CN(C)c1ccc(/C=C2\C=Cc3ccccc32)cc1	-11%	x	x
COc1cc2nc(CC(O)c3nc4cc(OC)c(OC)cc4[nH]3)[nH]c2cc1OC (centres undefined)	-5%	x	x
CCCC(=O)NC(c1ccc(C)cc1)c1ccc2cccnc2c1O (centres undefined)	-25%	1%	x
COCCCNC(=O)CSc1nc2cc3c(cc2c(=O)n1CCCCCC(=O)NCCc1ccc(OC)c(OC)c1)OCO3	-2%	-4%	-1%
NNC(=S)Nc1c(F)cc(F)cc1Br	0%	11µM*	-1%
Cc1cc2ccccc2c[n+]1CC(=O)c1ccc(F)cc1	-2%	x	x
CCOc1ccc(C(=O)c2cn(CC(=O)Nc3ccc(Cl)cc3)c3cc4c(cc3c2=O)OCCO4)cc1	-1%	6%	2%
CC(/C=C/c1ccc(N(C)C)cc1)=N\N=C(/N)SC1CC(=O)N(c2ccc(C(=O)O)cc2)C1=O (centres undefined)	-15%	25µM*	-1%
CCN(CC)CCCNC(=O)c1cc(-c2ccc(OC)c(OC)c2)on1	2%	-4%	-2%
COc1ccc(Cn2c(SCC(=O)NCc3ccc(Cl)cc3)nc3ccsc3c2=O)cc1	3%	1%	18%
Brc1ccc(Nc2nc3ccccc3n3nnnc23)cc1	x	x	-1%
C[N+](C)(C)CCC(=O)N1C/C(=C/c2ccccc2)C(=O)/C(=C\c2ccccc2)C1	7.9µM*	u	x
CC1C/C(=C/c2ccncc2)C(=O)/C(=C/c2ccncc2)C1 (centres undefined)	u	13%	u
O=C1/C(=C\c2cc([N+](=O)[O-])ccc2O)SC(=S)N1Cc1ccc(Cl)cc1	u	13µM*	x
O=[N+]([O-])c1ccc2c(c1)C=CC2	-1%	x	x
COc1ccccc1/C=C1\Cc2ccccc2C1=O	1%	4%	1%
COc1ccc(-c2nc3ccccc3[nH]2)cc1	-4%	-9%	-3%
CCOC(=O)c1c(NC(=O)c2ccccc2Cl)sc2c1CCc1ccccc1-2	0%	9%	7%
CCN(CC)c1ccc2cc(-c3nc4ccccc4[nH]3)c(=O)oc2c1	u	-349%	2.8µM*
O=C(NCc1ccc(F)cc1)c1cccc(N2CCCS2(=O)=O)c1	3%	0%	-3%
COc1cc2nc(=S)n3[nH]c(CCn4nc(C)cc4C)nc3c2cc1OC	3%	-6%	5µM*
CCOC(=O)c1nn(-c2ccc(Cl)cc2)c(=O)c(C#N)c1C	1%	1%	x
COC(=O)c1cc(C)nc(Nc2nc(C(N)Cc3ccc(F)cc3)cs2)n1 (centres undefined)	1%	x	x
COc1ccc(Nc2nc3cc(C)ccc3cc2C#N)c(OC)c1	u	u	14%
SMILES	Vif-APOBEC3G blk	Vif-APOBEC3F blk	Epigenetic derep
O=S(=O)(Nc1nc2ccccc2nc1N1CCN(c2ccccc2)CC1)c1ccc(F)cc1	u	22µM*	-7%
Cc1oc2ncn(C)c(=O)c2c1C(=O)Nc1ccc(F)cc1	-6%	-2%	-3%
O=C1C(c2ccc(F)cc2)N(CCc2ccccc2)C(=O)CN1C1CCCCCC1 (centres undefined)	0%	1%	-1%
CCCc1cnc2c(c1SCC(=O)Nc1ccccc1F)c(=O)n(C)c(=O)n2C	1%	0%	u
O=c1[nH]ncc2c3ccccc3n(Cc3ccc(F)cc3)c12	-6%	1%	0%
COCCN1C(=O)/C(=C/c2ccc(N3CCCC3)cc2)SC1=S	u	u	3.5µM*
COc1cc(OC)cc(C(=O)N/N=C(\C)CC(=O)Nc2ccccn2)c1	3.5µM*	-3%	x
CN(C)c1ccc(/C=C/C(=O)c2ccc(O)cc2)cc1	u	7.9µM*	x
O=C(Nc1ccccc1C(F)(F)F)N1CCC(CN2CCc3ccccc3C2)CC1	-7%	3%	-1%
CCN(CC)CCCC(C)Nc1c2ccc(Cl)cc2nc2ccc(OC)cc12 (centres undefined)	x	x	3.2µM*
COc1cc2nc(N3CCCN(C)CC3)nc(NC3CCN(Cc4ccccc4)CC3)c2cc1OC	-13%	x	x
